Calls of active or inactive are those of the source.

Assay [1] in a line: compound effects on differentiated 3T3-L1 adipocyte viability – cell-based, 3T3-L1 adipocytes, calcein-AM fluorescence, 48 h, basal, profiling panel (AID 1163). As to conditions: 3T3-L1 adipocytes viability, higher = more signal.
A short description of assay [2]: compound effects on hepatocellular carcinoma cell viability – HepG2, calcein-AM fluorescence, 48 h, basal, profiling panel (AID 1164). As to conditions: higher = more signal.
The nature of assay [3]: compound effects on multiple myeloma cell viability – MM1S, calcein-AM fluorescence, 48 h, basal, profiling panel (AID 1165).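 Further: viability of MM1S multiple myeloma cells under basal unstimulated conditions.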 To be noted: higher = more signal.
Assay [4] can be described thus: calcein-AM signal in unstimulated myeloma cells – cell-based, calcein-AM fluorescence, 48 h, PK04 Diversity Set, profiling panel (AID 1166).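 Further: cells grown under basal conditions without added stimulus.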 To be noted: RPMI8226 myeloma viability, higher = more signal.
The nature of assay [5]: JC-1 mitochondrial signal, unstimulated HepG2 cells – cell-based, JC-1 fluorescence, 24 h, 100 nL compound, profiling panel (AID 1167). To be noted: HepG2 mitochondrial potential, higher = more signal.
Assay [6] can be described thus: JC-1 mitochondrial signal, unstimulated adipocytes – cell-based, JC-1 fluorescence, 3T3-L1 adipocytes, 24 h, 100 nL compound, profiling panel (AID 1168). As to conditions: JC-1 mitochondrial fluorescence, higher = more signal, called active from +8 up or from −8 down.
Assay [7] in a line: JC-1 mitochondrial signal, unstimulated myeloma cells – cell-based, JC-1 fluorescence, RPMI8226, 24 h, 100 nL compound, profiling panel (AID 1169). As to conditions: JC-1 mitochondrial potential fluorescence, higher = more signal.
Assay [8] can be described thus: JC-1 mitochondrial signal, unstimulated MM1S myeloma – cell-based, JC-1 fluorescence, 24 h, 100 nL compound, profiling panel (AID 1170). To be noted: MM1S mitochondrial potential, higher = more signal.
A short description of assay [9]: resazurin metabolic signal in A549 cells – cell-based, resazurin fluorescence, 24 h, PK04 Diversity Set, profiling panel (AID 1171). As to conditions: A549 viability, higher = more signal, called active from +8 up or from −8 down.
Assay [10] is described as follows: resazurin metabolic signal in HepG2 cells – cell-based, resazurin fluorescence, 24 h, PK04 Diversity Set, profiling panel (AID 1172). As to conditions: HepG2 viability, higher = more signal. (In general: The colour change of resazurin is a common sign of viable cells or microbes.)
Assay [11] in a line: budding yeast growth changes without added modifier – OD600, strain BY4716, 24 h, basal condition, primary screen (AID 1173). As to conditions: S. cerevisiae BY4716 growth, OD600, 24 h; higher = more signal, called active from +8 up or from −8 down.
The nature of assay [12]: viability profiling in MM1S myeloma cells – cell-based, resazurin fluorescence, basal, 24 h, PK04 Diversity Set, profiling panel (AID 1174). To be noted: higher = more signal, called active from +8 up or from −8 down.
Assay [13] concerns the target Dihydroorotate dehydrogenase (quinone), mitochondrial (Plasmodium falciparum (isolate 3D7)) (UniProt Q08210). Description: inhibition of P. falciparum DHODH – biochemical, C-terminal His tag, absorbance 600 nm, primary screen (AID 1175).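 Further: recombinant parasite enzyme with a five histidine tag at its C terminus.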 As to conditions: PfDHODH enzyme, DCIP absorbance 600 nm; higher = more signal, called active from +8 up or from −8 down.
The nature of assay [14]: growth modulation of vineyard yeast isolate – strain RM11-1a, OD600, basal, 24 h, primary screen (AID 1177).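 Further: cultures grown under basal conditions with no added stressor.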 As to conditions: S. cerevisiae RM11-1a growth, OD600, 24 h; higher = more signal, called active from +8 up or from −8 down.
The nature of assay [15]: growth of efflux-deficient E. coli DRC39 – strain DRC39, OD650, 24 h, E. coli filamentation inducers, primary screen (AID 1178).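 Further: growth measured as culture turbidity by optical density at 650 nm.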 To be noted: E. coli DRC39 acrAB, higher = more signal, called active from +8 up or from −8 down.
Assay [16] is described as follows: growth of efflux-deficient E. coli DRC39 – strain DRC39, OD650, 48 h, E. coli filamentation inducers, primary screen (AID 1179).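 Further: screen aims at cell division blockers that make cells filament.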 To be noted: E. coli DRC39 delta-acrAB growth, higher = more signal, called active from +8 up or from −8 down.
Assay [17] can be described thus: viability profiling in RPMI8226 myeloma cells – cell-based, resazurin fluorescence, basal, 24 h, PK04 Diversity Set, profiling panel (AID 1180).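 Further: RPMI8826 multiple myeloma cell line at 5000 cells per well.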 To be noted: higher = more signal.
For assay [18], the target named is E3 ubiquitin-protein ligase XIAP (Homo sapiens) (UniProt P98170). Kind of assay: small molecules binding XIAP protein – biophysical, small-molecule microarray, fluorescence 635 nm, primary screen (AID 1181).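 Further: score merges 667 nm emission and signal to noise over triplicate slides.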 As to conditions: higher = more signal.
Chain of E3 ubiquitin-protein ligase XIAP (Homo sapiens) (P98170 whole entry, looked up, the tested form may be a part): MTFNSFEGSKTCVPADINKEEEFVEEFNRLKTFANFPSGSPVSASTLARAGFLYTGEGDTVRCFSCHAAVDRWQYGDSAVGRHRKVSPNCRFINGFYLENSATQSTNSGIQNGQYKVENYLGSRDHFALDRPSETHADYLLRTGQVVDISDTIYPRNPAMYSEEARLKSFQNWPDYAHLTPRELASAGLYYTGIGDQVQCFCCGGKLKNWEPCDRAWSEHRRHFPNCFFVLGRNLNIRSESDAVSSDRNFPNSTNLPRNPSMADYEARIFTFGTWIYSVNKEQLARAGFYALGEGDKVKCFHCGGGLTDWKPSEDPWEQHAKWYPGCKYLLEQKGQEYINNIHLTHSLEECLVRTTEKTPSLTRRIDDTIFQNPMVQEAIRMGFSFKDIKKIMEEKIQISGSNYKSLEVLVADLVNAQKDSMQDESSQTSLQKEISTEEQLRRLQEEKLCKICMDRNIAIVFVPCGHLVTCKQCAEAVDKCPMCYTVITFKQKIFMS
The test system of assay [19] is XIP peptide (Xip251-270) binding. Description: XIP fragment 251-270 binding compounds – biochemical, small-molecule microarray, fluorescence 635/667 nm, 0.1 µg/mL protein, primary screen (AID 1182). To be noted: fluorescent protein binding, 635 nm, higher = more signal, called active from +8 up or from −8 down.
In another assay the test system is XIP peptide (Xip251-270). Description: compounds binding XIP fragment 251-270 – biochemical, small-molecule microarray, fluorescence 635/667 nm, 0.5 µg/mL protein, primary screen (AID 1183). To be noted: fluorescence 635 nm, higher = more signal.

Chain of Dihydroorotate dehydrogenase (quinone), mitochondrial (Plasmodium falciparum (isolate 3D7)) (Q08210 whole entry, looked up): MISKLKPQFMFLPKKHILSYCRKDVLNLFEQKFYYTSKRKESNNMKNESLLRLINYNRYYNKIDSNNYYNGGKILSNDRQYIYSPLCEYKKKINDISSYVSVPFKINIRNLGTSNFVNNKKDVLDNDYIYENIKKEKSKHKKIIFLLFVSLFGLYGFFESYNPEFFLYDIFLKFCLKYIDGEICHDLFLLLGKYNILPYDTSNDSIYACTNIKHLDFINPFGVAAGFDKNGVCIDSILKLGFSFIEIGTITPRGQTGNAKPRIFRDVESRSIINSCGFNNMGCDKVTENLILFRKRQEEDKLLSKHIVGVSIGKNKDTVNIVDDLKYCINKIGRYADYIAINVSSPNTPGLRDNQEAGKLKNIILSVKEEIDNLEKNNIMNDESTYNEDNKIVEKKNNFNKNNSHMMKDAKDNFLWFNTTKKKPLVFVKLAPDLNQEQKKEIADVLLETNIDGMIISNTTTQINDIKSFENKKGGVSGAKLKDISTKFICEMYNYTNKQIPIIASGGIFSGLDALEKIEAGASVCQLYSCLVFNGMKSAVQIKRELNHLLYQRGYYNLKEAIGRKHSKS

In the case of `C=CCN1C(=O)[C@@]2(O[C@@H](CCO)[C@H]([Si](C)(C)c3ccc(OC)cc3)[C@H]2C)c2cc(N3C(=O)c4cccc5cccc3c45)ccc21`, the z-score was -1.3 in assay [1]; -4.72 in assay [2]; -2.92 in assay [3]; -4.4 in assay [4]; -2.34 in assay [5]; 2.26 (inactive) in assay [6]. The z-score is -1.01 in assay [7]; -2.09 in [8]; -4.58 (inactive) in [9]; -6.14 in assay [10]; 0.275 (inactive) in assay [11]; -8.59 (active) in assay [12]. Moreover, the z-score was 5.51 (inactive) in assay [14], 2.57 (inactive) in assay [15], 2.05 (inactive) in assay [16] and -6.03 in assay [17]. Further, the composite z-score is 0.901 (inactive) in assay [13], 0.0411 in assay [18], 0.777 (inactive) in assay [19] and 0.714 in the assay with XIP peptide (Xip251-270).
As to `C[N+](C)(C)CCCC[C@@H]1NC(=O)[C@@H]2C[C@H](C(=O)NCCCCCNC(=O)CS)[C@H](c3ccc(O)cc3)N2C1=O`, the z-score in assay [1] was 1.09; in [2], -0.792; in assay [3], -0.982; in assay [4], 0.027; in assay [5] it was 2; in assay [6], 0.385 (inactive). Also, the z-score in assay [7] is 0.289; in assay [8], -0.336; in assay [9], 1.09 (inactive); in assay [10] it was -0.122; in assay [11], -1.15 (inactive); in assay [12], 0.941 (inactive). For the same compound, the z-score in [14] is -1.36 (inactive); in assay [15], 0.513 (inactive); in assay [16], 0.355 (inactive); in assay [17], 1.55. In addition, the composite z-score was -1.15 (inactive) in assay [13], 0.0471 in assay [18], 0.609 (inactive) in assay [19] and 0.184 in the assay with XIP peptide (Xip251-270).
`[N-]=[N+]=Nc1ccccc1[C@H]1OC(c2ccc(OCCCO)cc2)=N[C@@]1(Cc1ccccc1)C(N)=O`: the z-score in assay [1] was 1.26; in assay [2], 0.13; in [3] it was -3.09; in assay [4] it was -3.37; in [5], 0.912; in assay [6] it was 3.11 (inactive). The z-score is -1.05 in assay [7]; -1.45 in [8]; -1.6 (inactive) in assay [9]; 0.0234 in [10]; -1.69 (inactive) in assay [11]; -1.29 (inactive) in assay [12]. Also, the z-score in [14] is 0.401 (inactive); in assay [15], 2.24 (inactive); in assay [16], 1.45 (inactive); in [17] it was -1.96. For the same compound, the composite z-score is -0.227 (inactive) in [13], -0.0351 in assay [18], 1.05 (inactive) in assay [19] and 0.657 in the assay with XIP peptide (Xip251-270).
In the case of `C=CCN1C(=O)[C@@]2(O[C@@H](CCn3cc(CCO)nn3)[C@H]([Si](C)(C)c3ccc(OC)cc3)[C@H]2C)c2cc(N3C(=O)c4cccc5cccc3c45)ccc21`, the z-score is 0.0493 in assay [1]; -4.79 in [2]; -2.73 in assay [3]; -4.46 in assay [4]; -2.84 in assay [5]; 1.32 (inactive) in [6]. For the same compound, the z-score in [7] was -1.15; in [8] it was -2.09; in assay [9], -5.51 (inactive); in [10] it was -6.41; in [11], -1.2 (inactive); in assay [12] it was -9.06 (active). Further, the z-score in assay [14] was 1.19 (inactive); in [15], 2.37 (inactive); in assay [16], 2.05 (inactive); in [17], -6.23. For the same compound, the composite z-score is -0.0753 (inactive) in assay [13], 0.137 in [18], 0.254 (inactive) in assay [19] and 0.339 with XIP peptide (Xip251-270).
As for `NC(=O)N1C(=O)C2C(C1=O)C1C=C(c3ccc(CO)cc3)C2C(C2CC2)N1Cc1cc2c(cc1Br)OCO2` (stereo not given), the z-score in assay [1] is 1.32; in [2], -0.282; in assay [3] it was -0.767; in assay [4], -1.11; in assay [5], 1.26; in assay [6], 1.44 (inactive). The z-score in assay [7] is -0.3; in assay [8], 0.463; in [9], 0.761 (inactive); in assay [10], 0.627; in [11] it was -3.17 (inactive); in assay [12], 0.814 (inactive). The z-score is -1.02 (inactive) in assay [14], 1.36 (inactive) in [15], 0.422 (inactive) in assay [16] and 0.298 in assay [17]. In addition, the composite z-score in assay [13] was -0.692 (inactive); in [18], -0.143; in assay [19], 1.06 (inactive); with XIP peptide (Xip251-270) it was -0.673.

These data come from PubChem BioAssay.
